Assay results published in PubChem BioAssay (Tox21).
“And” between values parts separate entries of the source, which are not always exact repeats. Equal values may be shown once. Records with an inconclusive call do not appear. The source made the active and inactive calls. The call rests on the fitted dose curve; in most records, active means well fitted cell-killing curve with a large enough effect in the repeat runs; inconclusive means weak or mixed curves; inactive means no such curve, though single readings can be large or run the other way.

Experiment: qHTS assay to identify small molecule agonists of the peroxisome proliferator-activated receptor delta (PPARd) signaling pathway - cell viability counter screen (AID 743211); further: nearly all actives have a fitted effect of over 55% in size
Details: PPARd-bla HEK293H viability, CellTiter-Glo luminescence, 17 h; series mostly up to 62.6 µM
In short: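 In the same wells used for beta-lactamase reporter measurement, cytotoxicity is scored by CellTiter-Glo. HEK293H PPARd-bla cells receive compound for 17 h at 37C following a 5 h settling period.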
Potency means the concentration at half of the fitted maximal effect.

Row | SMILES | Potency
1 | C[C@]12CC[C@@H]3c4ccc(OC(=O)N(CCCl)CCCl)cc4CC[C@H]3[C@@H]1CC[C@@H]2O | inactive
2 | CC1(C)CN=C(NN=C(/C=C/c2ccc(C(F)(F)F)cc2)/C=C/c2ccc(C(F)(F)F)cc2)NC1 | 7.76 µM (active)
3 | CCCCCCCCCBr | inactive
4 | c1ccc2cc3c(cc2c1)-c1cccc2cccc-3c12 | inactive
5 | CC(=O)[O-].CC(=O)[O-].O.O.[Cd+2] | 0.765 µM (active)
6 | CCCCCCCCCCCCCC[P+](CCCCCC)(CCCCCC)CCCCCC (tested in a mixture with another compound) | 2.46 µM (active)
7 | CCCCCCCCCCCCCCCC[N+](C)(C)C | 16.8 µM (active) and 38.9 µM (active) and 23.7 µM (active)
8 | Cc1cc(C)c(C2=C(OC(=O)CC(C)(C)C)C3(CCCC3)OC2=O)c(C)c1 | inactive
9 | Cc1cc(SCc2sc(-c3ccc(C(F)(F)F)c(F)c3)nc2C)ccc1OCC(=O)O | 38.9 µM (active)
10 | CC[C@H](C)[C@H]1O[C@]2(C=C[C@@H]1C)C[C@@H]1C[C@@H](C/C=C(\C)[C@@H](O[C@H]3C[C@H](OC)[C@@H](O[C@H]4C[C@H](OC)[C@@H](O)[C@H](C)O4)[C@H](C)O3)[C@@H](C)/C=C/C=C3\CO[C@@H]4[C@H](O)C(C)=C[C@@H](C(=O)O1)[C@]34O)O2 | 11.5 µM (active)
11 | CCOC(=O)CC(=O)CCl | inactive
12 | C[C@@H]1CC[C@@]2(OC1)O[C@H]1[C@@H](O)[C@H]3[C@@H]4CC[C@H]5C[C@@H](O[C@@H]6O[C@H](CO)[C@H](O[C@@H]7O[C@H](CO)[C@@H](O)[C@H](O[C@@H]8OC[C@@H](O)[C@H](O)[C@H]8O)[C@H]7O[C@@H]7O[C@H](CO)[C@@H](O)[C@H](O[C@@H]8O[C@H](CO)[C@@H](O)[C@H](O)[C@H]8O)[C@H]7O)[C@H](O)[C@H]6O)[C@H](O)C[C@]5(C)[C@H]4CC[C@]3(C)[C@H]1[C@@H]2C | 5.83 µM (active)
13 | O=[N+]([O-])c1ccc2ccc3cccc4ccc1c2c34 | inactive
14 | O=[N+]([O-])c1cc(C(F)(F)F)c(Cl)c([N+](=O)[O-])c1Cl | 11 µM (active)
15 | CC(C)[C@H](C(=O)OC(C#N)c1cccc(Oc2ccccc2)c1)c1ccc(OC(F)F)cc1 (some centres not stated) | inactive
16 | CC(C)CC(C)N (configuration not stated) | inactive

Row | SMILES | Potency
17 | Nc1ccccc1C(=O)OC/C=C/c1ccccc1 | 39 µM (active)
18 | CC(C)[C@H](C(=O)O[C@H](C#N)c1cccc(Oc2ccccc2)c1)c1ccc(Cl)cc1 | inactive
19 | Clc1ccc(C(c2ccccc2Cl)C(Cl)(Cl)Cl)cc1 (configuration not stated) | 49.3 µM (active) and 28.7 µM (active)
20 | CN(C)C(=S)[S-].CN(C)C(=S)[S-].[Cu+2] | 0.946 µM (active)
21 | CN(C)S(=O)(=O)N(SC(F)(Cl)Cl)c1ccccc1 | 24.5 µM (active)
22 | O=C1c2ccccc2C(=O)C1C(=O)C(c1ccccc1)c1ccc(Cl)cc1 (configuration not stated) | 24.5 µM (active)
23 | CC1CCC(C(C)C)C(OC(=O)c2ccccc2N)C1 (configuration not stated) | 24.2 µM (active)
24 | C=CC(=O)OCCCCOC(=O)C=C | 49 µM (active)
25 | CCC(C)(C)C(=O)OC1=C(c2ccc(Cl)cc2Cl)C(=O)OC12CCCCC2 | inactive
26 | N#CSCSC#N | 50.1 µM (active) and 43.2 µM (active)
27 | ClC1=C(Cl)[C@]2(Cl)[C@H]3[C@H]([C@H]4C=C[C@H]3C4)[C@@]1(Cl)C2(Cl)Cl | inactive
28 | O=C(CBr)c1ccc(O)cc1 | inactive
29 | CC(C)OC(=O)C(O)(c1ccc(Cl)cc1)c1ccc(Cl)cc1 | inactive
30 | FC(Cl)(Cl)Cl | inactive
31 | C[C@@H]1O[C@@H](O[C@H]2C[C@@H](O)[C@]3(CO)[C@H]4[C@H](O)C[C@]5(C)[C@@H](C6=CC(=O)OC6)CC[C@]5(O)[C@@H]4CC[C@]3(O)C2)[C@H](O)[C@H](O)[C@H]1O | 46.5 nM (active) and 188 nM (active)
32 | CCCCCCCCCCCCBr | inactive
